Laboratory results taken from the supplement of paper PMC12350171.
Structures can show the parent of a compound that is named as a salt.

Key:
Assay in all cases: growth AUC normalised to DMSO control (median) (fraction of control); higher = less growth inhibition, active = hit call of the paper
Settings in all cases: 20 µM;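 active = normalised median growth AUC below 0.1 of DMSO control; inactive = AUC 0.1 or higher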
P. vulgatus RND KO = test system: P. vulgatus RND KO
Outline: (§1)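 Each strain went through two overnight passages under anaerobic conditions before growth in mGAM in 96-well plates, starting at OD578 0.01, with each compound from the approved-drug library at 20 μM and 1% DMSO. Inside an anaerobic incubator, OD578 was recorded every hour for 24 h. Growth curves were cut off at entry into stationary phase, and the area under the curve was calculated by the trapezoidal rule and normalised to vehicle wells on the same plate. Reported values are medians of three biological replicates.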

P. vulgatus WT = test system: P. vulgatus WT
Outline: as §1

[1] = test system: S. enterica typhimurium WT
Outline: as §1

[2] = test system: S. enterica typhimurium tolC KO
Outline: as §1

Measured: growth AUC normalised to DMSO control
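Note: active when median AUC fell below 0.1.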

COc1ccc(-c2noc(CC(=O)O)c2-c2ccc(OC)cc2)cc1 [Mofezolac]
inactive: P. vulgatus RND KO 0.999 | P. vulgatus WT 1.03 | [1] 1.01 | [2] 0.998

Cn1c(NCCN(CCO)CCCc2ccc([N+](=O)[O-])cc2)cc(=O)n(C)c1=O [Nifekalant]
inactive: P. vulgatus RND KO 1.06 | P. vulgatus WT 1.03 | [1] 1.02 | [2] 1

O=C1c2cccc(O)c2C(=O)c2c(O)cccc21 [Danthron]
inactive: P. vulgatus RND KO 0.689 | P. vulgatus WT 0.525 | [1] 0.991 | [2] 0.369

CNCC[C@@H](Oc1cccc2ccccc12)c1cccs1 [(R)-Duloxetine hydrochloride]
inactive: P. vulgatus RND KO 1.02 | P. vulgatus WT 0.993 | [1] 0.999 | [2] 0.929

Cc1ccc(C(=O)c2cc(O)c(O)c([N+](=O)[O-])c2)cc1 [Tolcapone]
active: P. vulgatus WT 0.0123
inactive: P. vulgatus RND KO 0.474 | [1] 0.993 | [2] 0.91

O=C(O)CSCC(=O)NC1CCSC1=O (stereo not given) [Erdosteine]
inactive: P. vulgatus RND KO 1.02 | P. vulgatus WT 1.04 | [1] 1 | [2] 0.999

CN1CC(=O)N2[C@H](c3ccc4c(c3)OCO4)c3[nH]c4ccccc4c3C[C@@H]2C1=O [Tadalafil]
inactive: P. vulgatus RND KO 0.919 | P. vulgatus WT 0.845 | [1] 0.996 | [2] 0.981

C[C@H]1[C@@H](O)O[C@@H]2O[C@@]3(C)CC[C@H]4[C@H](C)CC[C@@H]1[C@@]24OO3 [Artenimol]
inactive: P. vulgatus RND KO 1.04 | P. vulgatus WT 1.04 | [1] 1 | [2] 1

CC(C(=O)O)c1ccc2c(c1)CC(=O)c1ccccc1S2 (stereo not given) [Zaltoprofen]
inactive: P. vulgatus RND KO 1.02 | P. vulgatus WT 1.01 | [1] 0.998 | [2] 0.978

CC(=O)OCC(=O)[C@@]1(O)CC[C@H]2[C@@H]3CCC4=CC(=O)C=C[C@]4(C)[C@@]3(F)[C@@H](O)C[C@@]21C [Isoflupredone acetate]
inactive: P. vulgatus RND KO 1.03 | P. vulgatus WT 0.986 | [1] 1 | [2] 0.98

COc1cc2c(cc1OC)C(=O)C(CC1CCN(Cc3ccccc3)CC1)C2 (stereo not given) [Donepezil hydrochloride]
inactive: P. vulgatus RND KO 0.997 | P. vulgatus WT 1.01 | [1] 0.997 | [2] 0.981

C=C1[C@H](CO)[C@@H](O)C[C@@H]1n1cnc2c(=O)[nH]c(N)nc21 [Entecavir]
inactive: P. vulgatus RND KO 1 | P. vulgatus WT 0.996 | [1] 0.999 | [2] 0.987

O=C1CN2Cc3c(ccc(Cl)c3Cl)N=C2N1 [Anagrelide]
inactive: P. vulgatus RND KO 1.01 | P. vulgatus WT 0.996 | [1] 0.994 | [2] 0.957

CNCc1cc(-c2ccccc2F)n(S(=O)(=O)c2cccnc2)c1 [Vonoprazan]
inactive: P. vulgatus RND KO 1.02 | P. vulgatus WT 1.04 | [1] 1 | [2] 0.995

COc1nc(N)nc2c1ncn2[C@@H]1O[C@H](CO)[C@@H](O)[C@@H]1O [Nelarabine]
inactive: P. vulgatus RND KO 0.98 | P. vulgatus WT 0.981 | [1] 0.997 | [2] 0.981

O=C(Oc1ccccc1)c1ccccc1O [Phenyl salicylate]
inactive: P. vulgatus RND KO 1.03 | P. vulgatus WT 1.06 | [1] 1.01 | [2] 0.975

CC(C)C(=O)OCC(=O)[C@@]12O[C@H](C3CCCCC3)O[C@@H]1C[C@H]1[C@@H]3CCC4=CC(=O)C=C[C@]4(C)[C@H]3[C@@H](O)C[C@@]12C [Ciclesonide]
inactive: P. vulgatus RND KO 1.02 | P. vulgatus WT 1.02 | [1] 1.01 | [2] 1.01

OCC(CO)N[C@H]1C[C@](O)(CO)[C@@H](O)[C@H](O)[C@H]1O [Voglibose]
inactive: P. vulgatus RND KO 1.04 | P. vulgatus WT 1.02 | [1] 0.977 | [2] 1.02

CCOC(=O)c1ccc(C#Cc2ccc3c(c2)C(C)(C)CCS3)nc1 [Tazarotene]
inactive: P. vulgatus RND KO 0.993 | P. vulgatus WT 1.02 | [1] 1 | [2] 0.982

CNC(=O)OCc1cccc(COC(=O)NC)n1 [Pyricarbate]
inactive: P. vulgatus RND KO 1.03 | P. vulgatus WT 1.08 | [1] 1.01 | [2] 0.999

CSc1nc2cc(Cl)c(Oc3cccc(Cl)c3Cl)cc2[nH]1 [Triclabendazole]
inactive: P. vulgatus WT 0.129 | [1] 0.991
active: P. vulgatus RND KO 0.0625 | [2] 0.0431

CC(=O)Nc1ccc(C(=O)O)cc1 [Acedoben]
inactive: P. vulgatus RND KO 0.997 | P. vulgatus WT 1.01 | [1] 1 | [2] 0.997

O=c1[nH]c(=O)n(C2CCCO2)cc1F (stereo not given) [Tegafur]
inactive: P. vulgatus RND KO 1 | P. vulgatus WT 1.01 | [1] 1 | [2] 0.999

CC(C)[C@H](N)C(=O)OCC(CO)OCn1cnc2c(=O)nc(N)[nH]c21 (stereo not given in full) [Valganciclovir hydrochloride]
inactive: P. vulgatus RND KO 1.04 | P. vulgatus WT 1.08 | [1] 1 | [2] 1

O=C1c2cccc3c2[C@H](CCC3)CN1[C@@H]1CN2CCC1CC2 [Palonosetron hydrochloride]
inactive: P. vulgatus RND KO 0.973 | P. vulgatus WT 1 | [1] 1 | [2] 0.998

CCCCNC(=N)NC(=N)N [Buformin]
inactive: P. vulgatus RND KO 1.04 | P. vulgatus WT 1.06 | [1] 1.02 | [2] 0.991

N=C(N)Nc1ccc(C(=O)Oc2ccc3cc(C(=N)N)ccc3c2)cc1 [Nafamostat Mesylate]
inactive: P. vulgatus RND KO 1.11 | P. vulgatus WT 1.03 | [1] 0.997 | [2] 0.999

COC(=O)C1=C(C)NC(C)=C(C(=O)OC2CCCN(Cc3ccccc3)C2)C1c1cccc([N+](=O)[O-])c1 (stereo not given) [Benidipine hydrochloride]
inactive: P. vulgatus RND KO 1.01 | P. vulgatus WT 0.968 | [1] 0.993 | [2] 0.961

CCOCC(O)COc1ccc(NC(=O)CC[S+](C)C)cc1 (stereo not given) [Suplatast Tosylate]
inactive: P. vulgatus RND KO 0.998 | P. vulgatus WT 1.01 | [1] 1 | [2] 1

COC(=O)N/N=C/c1c[n+]([O-])c2ccccc2[n+]1[O-] [Carbadox]
inactive: [1] 0.558 | [2] 0.591
active: P. vulgatus RND KO 0.0197 | P. vulgatus WT 0.0112

CCc1oc2ccccc2c1C(=O)c1cc(I)c(O)c(I)c1 [Benziodarone]
inactive: P. vulgatus RND KO 0.647 | P. vulgatus WT 0.606 | [1] 0.999 | [2] 0.815

N[C@H](Cc1ccccc1)C(=O)O [D-phenylalanine]
inactive: P. vulgatus RND KO 0.996 | P. vulgatus WT 0.985 | [1] 0.995 | [2] 1

Cc1cc(C#N)cc(C)c1Oc1nc(Nc2ccc(C#N)cc2)nc(N)c1Br [Etravirine]
inactive: P. vulgatus RND KO 1.03 | P. vulgatus WT 1.02 | [1] 1.01 | [2] 1.01

Cc1c(O)c(=O)ccn1C [Deferiprone]
inactive: P. vulgatus RND KO 0.978 | P. vulgatus WT 0.993 | [1] 1 | [2] 1

O=C1OC(CN2CCOCC2)CN1/N=C/c1ccc([N+](=O)[O-])o1 (stereo not given) [Furaltadone hydrochloride]
inactive: [1] 0.878 | [2] 0.856
active: P. vulgatus RND KO 0.0255 | P. vulgatus WT 0.0192

CCOC(=O)O[C@]1(C(=O)OCCl)CC[C@H]2[C@@H]3CCC4=CC(=O)C=C[C@]4(C)[C@H]3[C@@H](O)C[C@@]21C [Loteprednol etabonate]
inactive: P. vulgatus RND KO 0.853 | P. vulgatus WT 0.862 | [1] 1.01 | [2] 0.953

CCCCOCCOCCOCc1cc2c(cc1CCC)OCO2 [Piperonyl butoxide]
inactive: P. vulgatus RND KO 1.08 | P. vulgatus WT 1.05 | [1] 1.02 | [2] 0.872

CCCCCOC(=O)Nc1nc(=O)n([C@@H]2O[C@H](C)[C@@H](O)[C@H]2O)cc1F [Capecitabine]
inactive: P. vulgatus RND KO 0.987 | P. vulgatus WT 0.998 | [1] 0.982 | [2] 0.994

CCCCOC(=O)c1ccccc1Nc1cccc(C(F)(F)F)c1 [Ufenamate]
inactive: P. vulgatus RND KO 1.02 | P. vulgatus WT 0.978 | [1] 0.998 | [2] 0.992

CO/N=C1\CN(c2nc3c(cc2F)c(=O)c(C(=O)O)cn3C2CC2)CC1CN (stereo not given) [Gemifloxacin mesylate]
active: P. vulgatus RND KO 0.0152 | P. vulgatus WT 0.0136 | [1] 0.0112 | [2] 0.0027

CN1CCN(C2Cc3ccccc3Sc3ccc(Cl)cc32)CC1 (stereo not given) [Octoclothepin maleate salt]
inactive: P. vulgatus RND KO 1.05 | P. vulgatus WT 1.05 | [1] 0.981 | [2] 0.929

O=C(O)c1ccccc1Nc1cc(Cl)ccc1C(=O)O [Lobenzarit disodium]
inactive: P. vulgatus RND KO 0.992 | P. vulgatus WT 1.02 | [1] 1.02 | [2] 0.959

C/C(=C\C(=O)OCCCCCCCCC(=O)O)C[C@@H]1OC[C@H](C[C@@H]2O[C@H]2[C@@H](C)[C@H](C)O)[C@@H](O)[C@H]1O [Mupirocin]
active: [2] 0.0105
inactive: P. vulgatus RND KO 1 | P. vulgatus WT 1.04 | [1] 0.403

CC1CC(OC(=O)C(O)c2ccccc2)CC(C)(C)C1 (stereo not given) [Cyclandelate]
inactive: P. vulgatus RND KO 0.983 | P. vulgatus WT 0.975 | [1] 1 | [2] 0.903

C=CC[C@@H]1/C=C(\C)C[C@H](C)C[C@H](OC)[C@H]2O[C@@](O)(C(=O)C(=O)N3CCCC[C@H]3C(=O)O[C@H](/C(C)=C/[C@@H]3CC[C@@H](O)[C@H](OC)C3)[C@H](C)[C@@H](O)CC1=O)[C@H](C)C[C@@H]2OC [Tacrolimus Monohydrate]
inactive: P. vulgatus RND KO 1 | P. vulgatus WT 1.03 | [1] 0.998 | [2] 1.04
